Screening data deposited in PubChem by National Center for Advancing Translational Sciences (NCATS).
This is a sample that favours compounds with a hit; in the whole collection about 1.7% have one here.
miR-21 reporter = qHTS Assay for Modulators of miRNAs and/orActivators of miR-21; HeLa miR-21 FLuc reporter, luciferase, 48 h; Potency, µM (series often up to 38.3 µM), for the others: top-dose activity change, positive = activation, usual class: activators; 340,000 tested, under 10 active; AID 2288, 2010;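 further: % of control where 0% means no effect; miR-21 action dims this reporter so a rising signal means less miR-21 action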
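HeLa miR-21-FLuc reporter line, endogenous miR-21; 2000 cells/well in DMEM/10% FBS; compound titration up to ~40uM final, 48 h, 37 degree Celsius; luciferase detection reagent, 15 min lysis, CCD luminescence.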
PTHR1 agonist = qHTS for PTHR1 Agonists: Primary Screen; actives 0.075% (n = 410,000); Potency, µM (series often up to 115 µM), for inactives: top-dose activation, actives largely listed as activators; AID 743266, 2014; HEK293 GP2 PTHR1 cells, GloSensor cAMP luminescence, 1 h; further: potency means the concentration at half of the fitted maximal effect; nearly all actives have a fitted effect of over 55% in size
Target sequence (Q03431 whole entry, looked up): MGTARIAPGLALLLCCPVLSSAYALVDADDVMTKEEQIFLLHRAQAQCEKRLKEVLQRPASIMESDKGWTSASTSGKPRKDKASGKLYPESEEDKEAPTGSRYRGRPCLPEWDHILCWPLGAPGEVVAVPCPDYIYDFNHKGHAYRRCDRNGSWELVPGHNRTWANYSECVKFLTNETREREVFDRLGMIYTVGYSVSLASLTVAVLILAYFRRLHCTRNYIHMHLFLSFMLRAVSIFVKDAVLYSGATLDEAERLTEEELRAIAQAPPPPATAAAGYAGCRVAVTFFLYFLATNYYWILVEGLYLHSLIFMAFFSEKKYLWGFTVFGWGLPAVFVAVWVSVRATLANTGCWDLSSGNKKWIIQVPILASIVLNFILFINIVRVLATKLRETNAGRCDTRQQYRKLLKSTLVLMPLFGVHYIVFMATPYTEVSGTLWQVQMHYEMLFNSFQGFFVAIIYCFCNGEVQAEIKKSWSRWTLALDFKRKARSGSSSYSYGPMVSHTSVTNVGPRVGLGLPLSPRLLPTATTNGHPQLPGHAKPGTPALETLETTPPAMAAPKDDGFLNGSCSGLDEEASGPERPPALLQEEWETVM
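HEK-293-derived GP2 cells expressing PTHR1 and a GloSensor cAMP reporter, 3,000/well, plated overnight, given luciferin plus IBMX (each 0.5 mM as added) for 1 h at 37 °C, then compound for 1 h at 37 °C. Luminescence was read after 15 min at room temperature.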
GLP1R ag = qHTS of GLP-1 Receptor Agonists; Glucagon-like peptide 1 receptor (Homo sapiens), P43220; HEK293 GLP-1R CRE-luciferase, luminescence, 4-6 h; cells express a hypersensitive GLP-1R form; Potency, µM (series often up to 45.6 µM), for the others: top-dose activation, most hits filed as activators; actives 0.007% (n = 380,000); further: potency means the concentration at half of the fitted maximal effect; % of control where 0% means no effect
GLP-1R inv ag = qHTS of GLP-1 Receptor Inverse Agonists (Inhibition Mode); actives 1.6% (n = 410,000); AID 624417, 2012; Glucagon-like peptide 1 receptor (Homo sapiens), P43220; HEK293 GLP-1R CRE-luciferase, luminescence, 24 h; GLP-1R form is constitutively active; Potency, µM (top dose mostly 38.3 µM), without a hit: top-dose activity change, negative = inhibition, hits mostly inhibitors; further: potency means the concentration at half of the fitted maximal effect; on the % scale 0 is the no-effect control and ±100 the full control effect; nearly all actives have a fitted effect of over 55% in size
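Seeding at 200 cells/uL, 12 h culture, 24 hr compound treatment, then luciferase reagent and a luminescence read; cells are HEK293 stably expressing a constitutively active GLP-1R plus cAMP-responsive luciferase.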
Pin1 inhibitor = qHTS Assay to Find Inhibitors of Pin1; Peptidyl-prolyl cis-trans isomerase NIMA-interacting 1 (Homo sapiens), Q13526; Pin1 FP peptide displacement, HiFluor488, 10 min; Potency, µM (top dose mostly 115 µM), without a hit: at the highest dose activity, negative = inhibition, actives largely listed as inhibitors; actives 0.009% (n = 390,000); active means well fitted inhibition curve with a large enough effect in the polarisation, with a control signal flat, not every such curve was filed as active; inconclusive means small, poorly fitted or top-dose-only effect, or effect the other way, or a change in a side signal; inactive means no such curve, though single readings can be large or run the other way; the % refers to the polarisation; further: potency means the concentration at half of the fitted maximal effect; on the % scale 0 is the no-effect control and ±100 the full control effect
HEK293 tox = qHTS of GLP-1 Receptor Inverse Agonists: Cytotox Screen | Potency, µM (top dose mostly 38.3 µM), inactives show at the highest dose activity change, negative = inhibition, most hits filed as inhibitors | HEK293 cAMP-luciferase reporter cells, luminescence, 24 h | actives 0.13% (n = 410,000) | AID 624418, 2012;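 further: loss of luciferase light is scored as toxicity; potency means the concentration at half of the fitted maximal effect; on the % scale 0 is the no-effect control and ±100 the full control effect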
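Luminescence readout: signal drop marks cytotoxicity. Plated cells grew 12 h at 37 °C, 5% CO2, received 23 nL compound for 24 h, then got luciferase reagent, read after 12 min at RT.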
* = called active by the depositor; i = inactive; ? = inconclusive; nt = no result shown; [ ] = dose if it differs, or a comment. Unless noted, the call rests on the fitted dose curve; in most records, active means well fitted curve in the direction sought with a large enough effect; inconclusive means small, poorly fitted or top-dose-only effect, or another doubt; inactive means no such curve, though single readings can be large; an effect the other way counts as inactive or inconclusive.

SMILES | miR-21 reporter | PTHR1 agonist | GLP1R ag | GLP-1R inv ag | Pin1 inhibitor | HEK293 tox
CC(C)Cc1ccc(C(=O)NCCOc2ccccc2)o1 | -27.5% | -11.2% | 11.6% | 11.2µM* | 0.1% | 0.0%
CCC(=O)c1ccc(OCc2ccccc2)c(OC)c1 | -77.9% | -6.7% | 21.6% | -8.4% | 0.1% | 6.3%
Cc1cccc(OCc2cc(=O)n3c(-c4ccccc4)csc3n2)c1C | -32.6% | -6.3% | 0.7% | 15.9% | 16.8% | -6.2%
COc1ccc(N(C(=O)c2ccccc2C)S(=O)(=O)c2cccs2)cc1 | ? | -0.4% | 7.1% | ? | 23.3% | -40.6%
CN(C(=O)CSc1nc2ccc(NC(=O)CCc3ccccc3)cc2s1)c1ccccc1 | ? | -20.4% | nt | 8.91µM* | 20.0% | ?
CCCSc1ncc(Cl)c(C(=O)Nc2ccc(S(=O)(=O)N3CCCCC3C)cc2)n1 (stereo not given) | ? | i | nt | ? | 21.3% | -17.1%
COc1cccc(NC(=O)C(NCC2CCCCC2)c2ccccc2)c1 (stereo not given) | 0.3% | i | 7.7% | 10µM* | 4.4% | -7.3%
CN(C(=O)CSc1nc2ccc(NC(=O)COc3ccc(F)cc3)cc2s1)c1ccccc1 | ? | -22.3% | nt | 11.2µM* | 24.6% | ?
O=C(Nc1ccc(F)cc1)C(NC1CCCCC1)c1ccccc1 (stereo not given) | -5.6% | i | 8.1% | 7.94µM* | -10.0% | 19.1%
COc1cccc(-c2cccc(NC(=O)C3CCN(Cc4nccs4)CC3)c2)c1 | -0.2% | -10.9% | -2.7% | -22.1% | -2.0% | -3.5%
O=S(=O)(c1ccc(F)cc1)N1CCN(c2nc(-c3cccc(Br)c3)nc3ccccc23)CC1 | nt | nt | nt | nt | -1.2% | nt
CCCCCC(O)(c1ccccc1)C(CN1CCOCC1)c1ccccc1 (stereo not given) | 17.2% | -9.0% | 0.3% | 10µM* | 7.6% | -26.9%
COc1ccc(C(=O)Nc2ccccc2-c2ccccc2)cc1Cl | -24.4% | i | 12.8% | ? | 3.9% | -3.0%
COC(=O)C1=C[C@@H](C(=O)OC)C2C3=C(C(=O)[C@@]2(C)NC(=O)c2ccccc2)[C@H](C)[C@@H]2C(=O)N(C)C(=O)[C@@H]2[C@@H]3C1 (stereo not given in full) | nt | nt | nt | nt | -21.3% | nt
CC(=O)N(CCCN(C)C)CCC(C)CCC=C(C)C (stereo not given) | -0.4% | -10.6%[57.5 µM] | -0.8% | 3.98µM* | -3.1% | 0.7%
O=C(Nc1nccs1)c1cc(-c2ccccc2)nc2ccccc12 | 13.5% | -7.3% | 1.5% | 5.01µM* | 0.1% | -4.5%
C[C@H](CO)N1C[C@H](C)[C@H](CN(C)S(=O)(=O)c2cccc(F)c2)OCc2ccccc2-c2c(n(C)c3ccccc23)C1=O | nt | -25.2% | 8.3% | 11.2µM* | nt | -27.9%
COc1ccc(NC(=S)N/N=C/c2ccc(F)cc2)cc1OC | -46.1% | -20.4% | 0.0% | ? | 2.4% | 5.62µM*
CCN1CCN(Cc2ccc(NC(=O)Nc3ccc(SC)cc3)cc2)CC1 | -70.9% | -4.7% | 14.3% | 7.94µM* | 0.5% | ?
Oc1ccc(Cl)cc1C1C=C(c2ccc3c(c2)OCO3)NC(c2ccc(Br)cc2)N1 (stereo not given) | nt | nt | nt | nt | -1.6% | nt
CC1=C(c2ccc(C)cc2)S(=O)(=O)NC1=NCCCN1CCN(c2ccc(F)cc2)CC1 | -0.3% | i | nt | 11.2µM* | -1.2% | -11.2%
